Measured values reported in the supplement of paper PMC10849652.
Of roughly 8,800 targets only a part is listed; those with a hit were picked by preference. About 0.5% of all pairs of compound and target were hits.

How the values were obtained:
Assay in all cases: log2 fold change, soluble protein after heating vs DMSO (PISA); higher = thermal stabilisation; K562 lysate, 10 uM; active = over 0.2 and 3.5 SD of the protein, either way, in both replicates (recomputed)
[1] = compound: C#Cc1cccc(Nc2ncnc3cc(OCCOC)c(OCCOC)cc23)c1 [erlotinib]
Procedure, shortened: (§1)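 A 30 min treatment with 10 μM compound was applied to crude K562 extract at 1 mg/mL protein in PBS pH 7.4 with 1 mM MgCl2. Heating for 3 min spanned 48°C-58°C, after which aliquots were pooled, adjusted to 0.5% NP-40 at 4°C and spun at 21,000xg for 90 min. TMTpro 16plex LC-MS/MS of the supernatant, with channel sums equalised, gave values recorded as log-two fold change in thermal stability against solvent controls, from duplicates.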

[2] = compound: C/C(=N\NC(=O)C1=CC(=CC=C1)S(=O)(=O)N2CCOCC2)/C3=C(C=CC(=C3)Cl)O
Procedure, shortened: as §1

[3] = compound: C1=CC(=CC=C1C2=NC3=C(N2)C=C(C=C3)C(=O)N)OC4=CC=C(C=C4)Cl
Procedure, shortened: as §1

[4] = compound: C1=CC2=C(C=CC(=C2)/C=C\3/C(=O)NC(=NCC4=CC=CS4)S3)N=C1
Procedure, shortened: as §1

[5] = compound: C1=CC2=NC=CN=C2C=C1/C=C/3\C(=O)NC(=O)S3
Procedure, shortened: as §1

[6] = compound: C1=CC=C(C=C1)C2=NC(=C(N2)C3=CC=NC=C3)C4=CC(=C(C=C4)Cl)O
Procedure, shortened: as §1

[7] = compound: C1=CC=C2C(=C1)C3=NNC4=CC=CC(=C43)C2=O
Procedure, shortened: as §1

[8] = compound: C1CCN(C1)C(=O)NC2=CC=CC(=C2)NC3=NC=C(C(=N3)NCCC4=CN=CN4)Br
Procedure, shortened: as §1

[9] = compound: C1CN(CCC1(CC2=CC=C(C=C2)Cl)N)C3=NC=NC4=C3C=CN4
Procedure, shortened: as §1

[10] = compound: C1COCCN1CCN2C3=CC=CC=C3N=C2NC(=O)C4=CC(=CC=C4)[N+](=O)[O-] [IRAK-1-4 Inhibitor I]
Procedure, shortened: as §1

[11] = compound: C=CC(=O)N1CCC[C@@H](n2nc(-c3ccc(Oc4ccccc4)cc3)c3c(N)ncnc32)C1 [ibrutinib]
Procedure, shortened: as §1

[12] = compound: CC(=O)c1cnc2ccc(-c3cc(Cl)c(O)c(Cl)c3)nc2c1N[C@H]1CC[C@H](CN(C)C)CC1
Procedure, shortened: as §1

[13] = compound: CC(C)(C)Cn1c(N)nc2ccc(-c3[nH]c(C(C)(C)C)nc3-c3ccc(F)cc3)nc21 [ralimetinib]
Procedure, shortened: as §1

[14] = compound: CC(C)(O)CC(=O)NCCn1ccc2ncnc(Nc3ccc(Oc4cccc(C(F)(F)F)c4)c(Cl)c3)c21
Procedure, shortened: as §1

[15] = compound: CC(C)C1=C2N=C(C=C(N2N=C1)NCC3=CC=CC=C3)NCCCCCCN
Procedure, shortened: as §1

[16] = compound: CC1=C(C(CC(=O)N1)C2=CC=C(C=C2)C(F)(F)F)C(=O)NC3=C(C=C4C(=C3)C=NN4)F
Procedure, shortened: as §1

[17] = compound: CC1=C(C2=C(C=C1)C(=O)C3=CC=CC=C3N2CCCN)C
Procedure, shortened: as §1

[18] = compound: CC1=C(C=C(C=C1)NC(=O)C2=CC(=CC=C2)C(C)(C)C#N)NC3=CC4=C(C=C3)N=CN(C4=O)C
Procedure, shortened: as §1

[19] = compound: CC1=C(C=C(C=C1)NC(=O)C2=CC(=CC=C2)N(C)C)NC(=O)C3=CC=C(C=C3)O
Procedure, shortened: as §1

[20] = compound: CC1=CC=C(C=C1)SC2=C3C=C(SC3=CN=C2)C(=O)N
Procedure, shortened: as §1

Measured: log2 fold change

TTK (UniProt P33981)
Chain of UniProt P33981 (P33981 whole entry, looked up): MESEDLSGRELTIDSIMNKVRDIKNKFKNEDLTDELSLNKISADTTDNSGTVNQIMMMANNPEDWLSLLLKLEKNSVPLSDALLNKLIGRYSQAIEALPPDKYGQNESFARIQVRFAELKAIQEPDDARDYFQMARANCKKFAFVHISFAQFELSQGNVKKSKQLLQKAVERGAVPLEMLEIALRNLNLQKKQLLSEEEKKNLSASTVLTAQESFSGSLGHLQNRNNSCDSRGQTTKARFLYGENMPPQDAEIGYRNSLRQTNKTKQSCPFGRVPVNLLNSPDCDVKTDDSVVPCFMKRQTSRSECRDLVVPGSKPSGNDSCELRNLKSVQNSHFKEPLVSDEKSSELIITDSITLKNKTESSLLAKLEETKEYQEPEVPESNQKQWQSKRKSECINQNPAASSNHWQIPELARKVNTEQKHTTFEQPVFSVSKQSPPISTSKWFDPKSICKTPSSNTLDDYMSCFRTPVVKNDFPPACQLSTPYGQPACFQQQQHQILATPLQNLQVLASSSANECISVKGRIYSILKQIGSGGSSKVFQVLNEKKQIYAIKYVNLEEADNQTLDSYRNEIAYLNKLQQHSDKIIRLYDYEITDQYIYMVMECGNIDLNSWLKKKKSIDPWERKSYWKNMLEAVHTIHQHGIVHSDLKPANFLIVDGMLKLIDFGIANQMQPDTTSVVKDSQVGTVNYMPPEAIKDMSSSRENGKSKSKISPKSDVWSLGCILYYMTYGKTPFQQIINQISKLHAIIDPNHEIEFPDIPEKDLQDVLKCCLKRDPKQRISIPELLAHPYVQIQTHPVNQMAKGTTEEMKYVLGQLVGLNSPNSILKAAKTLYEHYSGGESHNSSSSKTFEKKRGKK
inactive: [1] -0.032 | [2] -0.1 | [3] 0.09 | [4] -0.034 | [5] 0.004 | [6] 0.039 | [7] 0.258 | [8] 0.054 | [9] -0.039 | [10] -0.032 | [11] 0.008 | [12] 0.111 | [13] 0.025 | [14] -0.036 | [15] 0.001 | [16] 0.018 | [17] -0.008 | [18] -0.011 | [19] 0.017 | [20] 0.013

TUBB4A (UniProt M0QYM7)
inactive: [1] -0.017 | [2] -0.063 | [3] 0.071 | [4] -0.015 | [5] -0.322 | [6] 0.044 | [7] -0.097 | [8] -0.038 | [9] -0.027 | [10] 0.025 | [11] 0.092 | [12] 0.049 | [13] 0.103 | [14] -0.117 | [15] 0.005 | [16] -0.102 | [18] 0.13 | [19] 0.102 | [20] 0.024

TBC1D20 isoform 3 (UniProt Q96BZ9)
Chain of UniProt Q96BZ9 (Q96BZ9 whole entry, looked up): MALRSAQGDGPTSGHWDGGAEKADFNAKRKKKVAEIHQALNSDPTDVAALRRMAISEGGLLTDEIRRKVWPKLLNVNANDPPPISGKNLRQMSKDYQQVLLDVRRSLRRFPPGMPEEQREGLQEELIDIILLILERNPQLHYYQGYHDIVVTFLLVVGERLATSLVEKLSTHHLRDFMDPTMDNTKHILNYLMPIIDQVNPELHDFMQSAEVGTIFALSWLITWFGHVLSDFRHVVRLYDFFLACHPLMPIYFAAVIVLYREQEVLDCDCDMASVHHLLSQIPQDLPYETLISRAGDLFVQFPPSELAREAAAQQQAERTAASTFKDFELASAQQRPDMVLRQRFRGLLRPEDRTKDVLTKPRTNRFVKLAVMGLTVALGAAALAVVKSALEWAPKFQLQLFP
inactive: [1] -0.073 | [2] 0.142 | [3] -0.113 | [4] 0.043 | [5] 0.117 | [6] -0.038 | [7] -0.018 | [8] 0.033 | [9] 0.023 | [10] 0.132 | [11] 0.078 | [12] -0.016 | [13] 0.001 | [14] -0.14 | [15] -0.082 | [17] 0.05 | [18] -0.171 | [19] 0.019 | [20] -0.005

TNIK (UniProt C9J338)
inactive: [1] 0.067 | [2] -0.048 | [3] 0.067 | [4] -0.071 | [5] -0.064 | [7] -0.112 | [8] -0.101 | [9] 0.064 | [11] 0.041 | [12] -0.076 | [15] 0.025 | [17] -0.042 | [18] 0.16 | [20] -0.114

TTC38 (UniProt Q5R3I4)
Chain of UniProt Q5R3I4 (Q5R3I4 whole entry, looked up): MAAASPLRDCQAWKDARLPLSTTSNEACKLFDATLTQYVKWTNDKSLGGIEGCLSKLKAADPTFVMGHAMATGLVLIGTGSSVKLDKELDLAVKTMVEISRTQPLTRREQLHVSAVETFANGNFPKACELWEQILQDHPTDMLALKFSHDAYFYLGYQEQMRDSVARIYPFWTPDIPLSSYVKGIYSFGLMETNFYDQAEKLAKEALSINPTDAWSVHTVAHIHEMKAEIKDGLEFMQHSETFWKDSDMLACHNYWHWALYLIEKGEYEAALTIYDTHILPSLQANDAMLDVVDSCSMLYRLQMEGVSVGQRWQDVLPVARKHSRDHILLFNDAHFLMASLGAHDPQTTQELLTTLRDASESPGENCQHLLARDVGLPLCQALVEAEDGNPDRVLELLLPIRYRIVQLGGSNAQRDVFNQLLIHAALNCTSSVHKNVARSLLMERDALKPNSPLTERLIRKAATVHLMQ
inactive: [1] 0.037 | [2] 0.015 | [3] 0.009 | [4] 0.039 | [5] 0.007 | [6] 0.035 | [7] -0.022 | [8] -0.003 | [9] 0.068 | [10] -0.004 | [11] -0.049 | [12] 0.033 | [13] 0.008 | [14] 0.007 | [15] -0.011 | [16] 0.005 | [18] -0.013 | [19] 0.067 | [20] 0.014
active: [17] 0.332

TFPI (UniProt P10646)
Chain of UniProt P10646 (P10646 whole entry, looked up): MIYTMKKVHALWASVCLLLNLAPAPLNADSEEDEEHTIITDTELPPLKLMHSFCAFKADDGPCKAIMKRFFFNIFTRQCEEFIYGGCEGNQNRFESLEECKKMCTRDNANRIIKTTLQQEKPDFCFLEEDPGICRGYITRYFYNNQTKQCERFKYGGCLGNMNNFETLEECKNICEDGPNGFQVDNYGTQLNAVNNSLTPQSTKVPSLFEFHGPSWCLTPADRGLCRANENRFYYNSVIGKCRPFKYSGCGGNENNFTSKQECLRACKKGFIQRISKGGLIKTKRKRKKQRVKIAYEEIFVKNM
inactive: [1] -0.069 | [2] 0.093 | [3] 0.011 | [4] 0.089 | [5] -0.141 | [6] -0.02 | [7] -0.232 | [8] -0.096 | [9] 0.065 | [10] 0.003 | [11] 0.024 | [12] 0.035 | [13] 0.046 | [14] -0.003 | [15] -0.011 | [16] -0.042 | [18] 0.021 | [19] -0.027 | [20] 0.073

TMEM167B (UniProt Q9NRX6)
Chain of UniProt Q9NRX6 (Q9NRX6 whole entry, looked up): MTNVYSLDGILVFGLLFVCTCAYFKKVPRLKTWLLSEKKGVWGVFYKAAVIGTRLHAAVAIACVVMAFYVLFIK
inactive: [1] -0.061 | [2] -0.016 | [3] -0.006 | [4] -0.042 | [5] -0.044 | [6] -0.002 | [7] 0.013 | [8] -0.056 | [9] 0.036 | [10] -0.014 | [11] 0.019 | [12] -0.02 | [13] 0.015 | [14] 0.001 | [15] -0.02 | [16] -0.058 | [18] 0.021 | [19] 0.035 | [20] -0.033

TNKS (UniProt O95271)
Chain of UniProt O95271 (O95271 whole entry, looked up): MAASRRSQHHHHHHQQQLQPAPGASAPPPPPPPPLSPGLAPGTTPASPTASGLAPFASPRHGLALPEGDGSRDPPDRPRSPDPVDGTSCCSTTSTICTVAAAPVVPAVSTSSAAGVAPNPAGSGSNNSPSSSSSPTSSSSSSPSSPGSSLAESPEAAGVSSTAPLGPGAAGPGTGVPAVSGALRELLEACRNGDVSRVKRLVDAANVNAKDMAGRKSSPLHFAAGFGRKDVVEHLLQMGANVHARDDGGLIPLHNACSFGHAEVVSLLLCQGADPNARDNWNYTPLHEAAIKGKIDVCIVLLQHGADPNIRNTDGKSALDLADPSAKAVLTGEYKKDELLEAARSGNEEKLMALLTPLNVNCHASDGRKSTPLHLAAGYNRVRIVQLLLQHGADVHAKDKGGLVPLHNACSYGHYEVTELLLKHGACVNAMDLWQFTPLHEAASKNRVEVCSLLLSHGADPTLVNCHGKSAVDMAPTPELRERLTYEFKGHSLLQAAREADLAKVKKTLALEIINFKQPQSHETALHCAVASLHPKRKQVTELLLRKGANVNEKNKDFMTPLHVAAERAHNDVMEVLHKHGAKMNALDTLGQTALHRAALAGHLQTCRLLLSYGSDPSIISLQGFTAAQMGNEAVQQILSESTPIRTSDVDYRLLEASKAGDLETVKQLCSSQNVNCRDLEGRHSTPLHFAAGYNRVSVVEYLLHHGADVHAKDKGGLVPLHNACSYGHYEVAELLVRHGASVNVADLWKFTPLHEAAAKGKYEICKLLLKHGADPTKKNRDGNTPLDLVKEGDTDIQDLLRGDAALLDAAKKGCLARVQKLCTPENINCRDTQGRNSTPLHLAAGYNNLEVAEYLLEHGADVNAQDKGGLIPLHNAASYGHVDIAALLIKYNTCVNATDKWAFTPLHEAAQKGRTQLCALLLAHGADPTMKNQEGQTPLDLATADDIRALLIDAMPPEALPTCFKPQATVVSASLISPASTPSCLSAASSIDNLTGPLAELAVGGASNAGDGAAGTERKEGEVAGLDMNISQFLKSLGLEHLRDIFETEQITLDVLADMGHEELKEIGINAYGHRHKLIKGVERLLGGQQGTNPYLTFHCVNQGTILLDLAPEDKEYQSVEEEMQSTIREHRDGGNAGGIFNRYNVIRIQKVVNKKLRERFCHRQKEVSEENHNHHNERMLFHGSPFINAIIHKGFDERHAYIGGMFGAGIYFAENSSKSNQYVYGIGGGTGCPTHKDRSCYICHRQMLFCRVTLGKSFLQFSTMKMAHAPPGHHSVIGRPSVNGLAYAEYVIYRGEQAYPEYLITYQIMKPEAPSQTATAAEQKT
inactive: [1] 0.064 | [2] -0.024 | [3] -0.036 | [4] -0.005 | [6] 0.052 | [7] -0.01 | [8] -0.061 | [9] -0.02 | [10] -0.073 | [12] 0.038 | [13] -0.04 | [14] 0.022 | [15] -0.045 | [16] -0.001 | [17] -0.076 | [18] 0.004 | [19] 0.006 | [20] 0.124

TMEM177 (UniProt Q53S58)
inactive: [1] 0.042 | [2] 0.06 | [3] -0.042 | [4] 0.016 | [5] -0.019 | [6] -0.054 | [7] 0.148 | [8] 0.019 | [9] 0.005 | [10] 0 | [11] 0.079 | [12] -0.022 | [13] -0.287 | [15] 0.007 | [18] -0.03 | [19] 0.032 | [20] -0.005
active: [14] -0.311

TUBB6 (UniProt K7ES63)
inactive: [1] -0.19 | [2] 0.058 | [3] -0.06 | [4] 0.047 | [5] -0.01 | [6] -0.154 | [7] -0.029 | [8] -0.19 | [9] -0.22 | [10] 0.048 | [11] -0.005 | [12] 0.076 | [13] 0.094 | [14] -0.07 | [15] 0.132 | [16] -0.061 | [18] -0.005 | [19] 0.027 | [20] -0.098

TPM4 (UniProt P67936)
Chain of UniProt P67936 (P67936 whole entry, looked up): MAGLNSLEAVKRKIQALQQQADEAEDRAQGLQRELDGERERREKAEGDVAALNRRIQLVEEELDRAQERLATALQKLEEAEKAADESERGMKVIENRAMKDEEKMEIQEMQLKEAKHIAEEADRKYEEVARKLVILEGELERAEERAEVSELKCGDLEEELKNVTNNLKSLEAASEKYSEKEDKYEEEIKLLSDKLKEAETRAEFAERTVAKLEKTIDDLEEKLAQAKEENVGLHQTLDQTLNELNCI
inactive: [1] 0.028 | [2] 0.048 | [3] 0.005 | [4] 0.058 | [5] -0.012 | [6] 0.001 | [7] 0.009 | [8] -0.064 | [9] -0.012 | [10] 0.028 | [11] -0.019 | [12] -0.021 | [13] 0.003 | [14] -0.023 | [15] -0.023 | [16] -0.038 | [17] 0.012 | [18] 0.01 | [19] 0.013 | [20] 0.006

TMEM199 (UniProt Q8N511)
Chain of UniProt Q8N511 (Q8N511 whole entry, looked up): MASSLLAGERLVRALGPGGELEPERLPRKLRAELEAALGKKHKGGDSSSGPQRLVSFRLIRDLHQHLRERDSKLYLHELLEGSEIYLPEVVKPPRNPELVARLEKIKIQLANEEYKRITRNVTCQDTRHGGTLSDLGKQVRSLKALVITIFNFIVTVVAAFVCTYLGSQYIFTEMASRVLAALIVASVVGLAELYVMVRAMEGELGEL
active: [17] -0.275
inactive: [1] 0.002 | [2] -0.03 | [3] -0.034 | [4] 0.032 | [5] 0.018 | [6] -0.013 | [7] -0.087 | [8] -0.065 | [9] 0.027 | [10] -0.033 | [11] 0.067 | [12] 0.001 | [13] -0.001 | [14] -0.078 | [15] -0.003 | [16] 0.001 | [18] -0.043 | [19] -0.016 | [20] 0.009

TMEM132A isoform 2 (UniProt Q24JP5)
Chain of UniProt Q24JP5 (Q24JP5 whole entry, looked up): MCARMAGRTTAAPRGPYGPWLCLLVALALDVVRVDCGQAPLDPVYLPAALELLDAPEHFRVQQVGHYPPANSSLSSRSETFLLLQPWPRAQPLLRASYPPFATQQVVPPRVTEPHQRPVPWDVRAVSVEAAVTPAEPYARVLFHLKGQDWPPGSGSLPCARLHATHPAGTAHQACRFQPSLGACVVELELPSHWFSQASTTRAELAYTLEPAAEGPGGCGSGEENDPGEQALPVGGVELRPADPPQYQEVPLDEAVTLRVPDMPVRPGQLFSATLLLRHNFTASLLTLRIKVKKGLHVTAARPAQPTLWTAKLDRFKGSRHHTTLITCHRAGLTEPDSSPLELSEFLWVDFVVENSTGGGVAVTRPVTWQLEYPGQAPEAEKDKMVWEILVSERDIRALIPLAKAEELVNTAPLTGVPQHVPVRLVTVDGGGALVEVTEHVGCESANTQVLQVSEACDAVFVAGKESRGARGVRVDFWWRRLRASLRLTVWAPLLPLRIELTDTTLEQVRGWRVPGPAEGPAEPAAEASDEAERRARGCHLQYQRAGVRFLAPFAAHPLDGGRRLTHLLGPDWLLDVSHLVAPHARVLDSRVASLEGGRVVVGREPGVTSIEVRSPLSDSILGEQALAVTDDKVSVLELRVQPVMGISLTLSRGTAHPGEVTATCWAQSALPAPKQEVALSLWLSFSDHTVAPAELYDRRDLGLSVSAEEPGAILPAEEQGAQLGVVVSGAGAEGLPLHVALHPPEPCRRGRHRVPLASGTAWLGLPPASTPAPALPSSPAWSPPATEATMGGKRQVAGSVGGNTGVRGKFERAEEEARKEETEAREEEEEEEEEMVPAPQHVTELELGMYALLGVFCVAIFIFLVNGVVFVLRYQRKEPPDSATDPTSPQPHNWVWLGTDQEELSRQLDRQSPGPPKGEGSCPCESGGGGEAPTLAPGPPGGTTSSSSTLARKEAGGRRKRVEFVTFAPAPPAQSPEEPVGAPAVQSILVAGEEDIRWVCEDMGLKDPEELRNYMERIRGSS
inactive: [1] -0.031 | [3] -0.009 | [6] -0.064 | [8] 0.042 | [9] 0.068 | [10] 0.101 | [12] 0.676 | [13] 0.065 | [14] -0.194 | [15] 0.03 | [18] 0.05 | [19] 0.015 | [20] 0.019
